The compounds below were run on CAMK2D. Details: Compound Concentration (nM):1000.
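Note: KINOMEscan scanMAX binding as percent activity remaining versus control; lower means stronger binding.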

Percent Control, inactive:
O=C(Nc1n[nH]c2nc(-c3ccc(O)cc3)c(Br)cc12)C1CC1 [SB-725317] 100%
COc1cccc(-c2c[nH]c3c(N/N=C/c4ccncc4)ncnc23)c1 [GW814408X] 84%
Cl.O=C(O[C@H]1CN[C@H](C#Cc2cc3ncnc(Nc4ccc5c(cnn5Cc5ccccc5)c4)c3s2)C1)N1CCOCC1 [GSK200398A] 95%
CCS(=O)(=O)c1ccc(OC)c(Nc2ncc(-c3cccc(OC)c3)o2)c1 [GW580509X] 97%
COc1ccc2cc(-c3c(-c4ccncc4)nc(-c4ccc(S(C)(=O)=O)cc4C)n3C)ccc2c1 [SB-633825] 77%
COc1ccc(COc2ccc(Cc3cnc(N)nc3N)cc2OC)cc1 [GW632580X] 89%
C[C@@H](Oc1cc(-n2cnc3ccc(OC4CCN(C)CC4)cc32)sc1C(N)=O)c1ccccc1Cl [GSK579289A] 52%
CCS(=O)(=O)c1ccc(OC)c(Nc2ncc(-c3cccc(F)c3)o2)c1 [GW621970X] 100%
COc1cc(N2CCN(C(C)C)CC2)ccc1Nc1nc(Nc2ccc(F)cc2C(=O)NC[C@@H](O)CO)c2cc[nH]c2n1 [GSK1392956A] 87%
COc1cc2ncn(-c3cc(O[C@H](C)c4ccccc4Cl)c(C(N)=O)s3)c2cc1OC [GSK237701A] 82%
Cl.O=C(Nc1ccc(Oc2ccc3[nH]c(NC(=O)c4ccccc4)nc3c2)cc1)Nc1cc(C(F)(F)F)ccc1F [GW709042A] 100%
COc1cc(C)c(N(C)C(=O)CN(C)C)cc1Nc1nc(Nc2cccc(F)c2C(N)=O)c2cc[nH]c2n1 [GSK2219385] 82%
CCc1ccc(Oc2nccc(-c3c(-c4ccc(F)cc4)ncn3C3CCNCC3)n2)cc1 [SB-242719] 100%
CC1=C(C(=O)Nc2ccc3[nH]ncc3c2)C(c2ccc3ccccc3c2)CC(=O)N1 (stereo not shown) [GSK270822A] 79%
Nc1ncnc2occ(-c3ccc(NC(=O)Nc4cc(C(F)(F)F)ccc4F)cc3)c12 [GW770249X] 100%
O=C1Nc2ccc(C(=O)c3ccco3)cc2C1=Cc1cc(Cl)c(O)c(Cl)c1 [GW406108X] 55%
COc1ccc2[nH]c3c4[nH]c5ccc(OC)cc5c4c4c(c3c2c1)C(=O)NC4=O [GW296115X] 64%
CN(C)CCNC(=O)Nc1ccc(N(C)c2ccnc(Nc3ccc(CS(C)(=O)=O)cc3)n2)cc1.Cl [GW830900A] 93%
Cl.c1ccc(Cc2nc3ccc(Nc4ncnc5ccccc45)cc3[nH]2)cc1 [GR269666A] 100%
COc1ccc2c(-c3ccnc(Nc4cccc(OC(F)(F)F)c4)n3)cnn2n1 [GW810372X] 100%
COc1cccc(-n2ncc3c(N/N=C/c4ccncc4)ncnc32)c1 [GW784752X] 100%
COc1cc(/C=N/Nc2ncnc3[nH]ncc23)ccc1O [GW578748X] 96%
NS(=O)(=O)c1ccc(N/N=C2\C(=O)Nc3ccc(C(=O)NCCc4c[nH]cn4)cc32)cc1 [GW300660X] 100%
NS(=O)(=O)c1ccc(N/N=C2\C(=O)Nc3ccc(-c4cnco4)cc32)cc1 [GW276655] 72%
NS(=O)(=O)c1ccc(Nc2ncc(-c3ccccc3)o2)cc1 [GW572399X] 100%
C/C(Nc1ccc(S(N)(=O)=O)cc1)=C1/C(=O)Nc2ccccc21 [GW335962X] 100%
Cl.O=S1CCN(Cc2ccc(-c3ccc4ncnc(Nc5ccc(OCc6ccccc6)c(F)c5)c4c3)o2)CC1 [GW576924A] 100%
CN(C)c1cc2c(Nc3ccc4c(cnn4Cc4ccccc4)c3)ncnc2cn1 [GW282974X] 72%
CCn1c(-c2nonc2N)nc2c(C#CC(C)(C)O)nc(OCCNC)cc21.Cl [GSK949675] 100%
CC(C)COC(=O)c1ccc2c(c1)/C(=C/Nc1ccc(S(N)(=O)=O)cc1)C(=O)N2 [GW416981X] 72%
CC1=C(C(=O)Nc2ccc3[nH]ncc3c2)C(c2ccc(Cl)c(Cl)c2)CC(=O)N1 (stereo not shown) [GSK299115A] 96%
NS(=O)(=O)c1ccc(N/N=C2\C(=O)Nc3ccc(Cl)cc32)cc1 [GW280670X] 100%
COc1cc(C=NNc2ncnc3c2cnn3-c2ccccc2)ccc1O [GW513184X] 100%
COc1cc2ncnc(Nc3ccc4c(cnn4Cc4ccccc4)c3)c2cc1OC.Cl [GW282449A] 100%
COC(=O)Nc1nc2ccc(Oc3ccc(NC(=O)Nc4cc(C(F)(F)F)ccc4F)cc3)cc2s1.Cl [GW693917A] 98%
NS(=O)(=O)c1ccc(N/N=C2\C(=O)Nc3ccc(C(=O)NCc4ccncc4)cc32)cc1 [GW300657X] 81%
Cl.O=C(Nc1ccc(Oc2ccc3[nH]c(NC(=O)c4ccco4)nc3c2)cc1)Nc1cc(C(F)(F)F)ccc1F [GW683134A] 100%
COc1ccccc1-c1cc(/C=C2\C(=O)Nc3ncc(Br)cc32)cc(Br)c1O [GW442130X] 100%
CN1CCN(C(=O)c2ccc(NC(=O)Nc3ccc(N(C)c4ccnc(Nc5ccc(CS(C)(=O)=O)cc5)n4)cc3)cc2)CC1.Cl [GW830263A] 69%
Cc1cc(O)cc(C)c1/C=C/c1cncc(C(N)=O)c1 [GW435821X] 100%

Source: PMC7826789 (International Journal of Molecular Sciences, 2021)
